Reference: the supplement of paper PMC11537057
Structures can show the parent of a compound that is named as a salt. ± gives the standard deviation of the averaged measurements. Whole data set: some 1,700 compounds, median “cell number in HSV-1-infected wells relative to infected DMSO wells (H2B-RFP signal)” near 100, cut for the highest 2% near 140. The full list was thinned out, with the highest values kept by preference.

These compounds were tested on A549 infected with HSV-1 (assay: cell number in HSV-1-infected wells relative to infected DMSO wells (H2B-RFP signal); higher = more surviving cells (uninfected or antiviral-protected wells give about 200%; low = toxicity)). Conditions: 10 µM; 48 h; MOI: 0.1.
Method: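 Selleck FDA-approved library (L1300) screened in duplicate at 10 µM on A549 H2B-mRuby cells in 384-well plates, infected with HSV-1 strain 17 YFP-ICP4 at MOI 0.1 one hour before drug addition. Imaged after 2 days at 37°C. Cell growth (H2B-RFP) and infection (ICP4-YFP) are expressed as % of DMSO-treated wells. Hits: growth >90% and infection <20% of DMSO.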

SMILES	cell number in HSV-1-infected wells [%]
NC(=O)c1cccc2cn(-c3ccc([C@@H]4CCCNC4)cc3)nc12 [Niraparib (MK-4827)]	71.2 ± 3.2
NC(=O)c1cccc2cn(-c3ccc([C@@H]4CCCNC4)cc3)nc12 [Niraparib (MK-4827) tosylate]	71.7 ± 13
C[C@H](CCC(=O)O)[C@H]1CC[C@H]2[C@@H]3CC[C@@H]4C[C@H](O)CC[C@]4(C)[C@H]3C[C@H](O)[C@]12C [Deoxycholic acid]	109 ± 44
COCC[n+]1c2c(n(Cc3cnccn3)c1C)C(=O)c1ccccc1C2=O [YM155 (Sepantronium Bromide)]	9.16 ± 6
CCN1CC(CCN2CCOCC2)C(c2ccccc2)(c2ccccc2)C1=O (configuration not stated) [Doxapram]	96.5 ± 8.2
CCN1CC(CCN2CCOCC2)C(c2ccccc2)(c2ccccc2)C1=O (configuration not stated) [Doxapram HCl]	91.29 ± 0.3
CC(C)N(CCCCOCC(=O)NS(C)(=O)=O)c1cnc(-c2ccccc2)c(-c2ccccc2)n1 [Selexipag]	80.8 ± 1.5
CN(C/C=C/C#CC(C)(C)C)Cc1cccc2ccccc12 [Terbinafine HCl]	101 ± 9
CN(C/C=C/C#CC(C)(C)C)Cc1cccc2ccccc12 [Terbinafine]	99.9 ± 40
OC[C@H]1O[C@H](O[C@H]2[C@H](O)[C@@H](O)C(O)O[C@@H]2CO)[C@H](O)[C@@H](O)[C@@H]1O (mixture of isomers) [Maltose]	117 ± 4.3
Cc1c(-c2cnccn2)ssc1=S [Oltipraz]	100 ± 4
C[C@@H](c1nc(-c2ccc(C#N)cc2)cs1)[C@](O)(Cn1cncn1)c1cc(F)ccc1F [Isavuconazole]	99.7 ± 21
CC(C)(C)C(=O)OCOP(=O)(COCCn1cnc2c(N)ncnc21)OCOC(=O)C(C)(C)C [Adefovir Dipivoxil]	64.6 ± 8.8
CC(C)OC(=O)OCOP(=O)(CO[C@H](C)Cn1cnc2c(N)ncnc21)OCOC(=O)OC(C)C [Tenofovir Disoproxil Fumarate]	147.7 ± 0.7
C[C@H](Cn1cnc2c(N)ncnc21)OCP(=O)(O)O [Tenofovir]	79.9 ± 13
CC(C)OC(=O)[C@H](C)N[P@](=O)(OC[C@H]1O[C@@H](n2ccc(=O)[nH]c2=O)[C@](C)(F)[C@@H]1O)Oc1ccccc1 [Sofosbuvir (PSI-7977, GS-7977)]	73.7 ± 21
CC(C)OC(=O)[C@H](C)N[P@](=O)(CO[C@H](C)Cn1cnc2c(N)ncnc21)Oc1ccccc1 [Tenofovir Alafenamide (GS-7340)]	189.3 ± 1.6
O=c1oc2c(O)c(O)cc3c(=O)oc4c(O)c(O)cc1c4c23 [Ellagic acid]	106 ± 2.3
N=C1CCCN1Cc1[nH]c(=O)[nH]c(=O)c1Cl [Tipiracil hydrochloride]	107 ± 1.8
COC(=O)N[C@@H](C)CNc1nccc(-c2cn(C(C)C)nc2-c2cc(Cl)cc(NS(C)(=O)=O)c2F)n1 [Encorafenib (LGX818)]	124 ± 6.5
CNCC[C@H](Oc1cccc2ccccc12)c1cccs1 [Duloxetine]	121.44 ± 0.086
CNCC[C@H](Oc1cccc2ccccc12)c1cccs1 [Duloxetine HCl]	92.1 ± 10
CNC(=O)c1ccc(Nc2ncc(C(F)(F)F)c(NCc3nccnc3N(C)S(C)(=O)=O)n2)cc1	27.6 ± 6.6
CC(C)(Oc1ccc(CCNC(=O)c2ccc(Cl)cc2)cc1)C(=O)O [Bezafibrate]	147 ± 48

SMILES	cell number in HSV-1-infected wells [%]
CC(C)(Oc1ccc(C(=O)c2ccc(Cl)cc2)cc1)C(=O)O [Fenofibric acid]	75.9 ± 3.5
CC(C)(Oc1ccc(Cl)cc1)C(=O)O [Clofibric Acid]	82.4 ± 11
CC1(C)S[C@@H]2[C@H](NC(=O)COc3ccccc3)C(=O)N2[C@H]1C(=O)O [Penicillin V potassium salt]	86.4 ± 5.6
Cc1cc(C)cc(OCC2CNC(=O)O2)c1 (configuration not stated) [Metaxalone]	132 ± 16
Nc1nc2[nH]cc(CCc3ccc(C(=O)N[C@@H](CCC(=O)O)C(=O)O)cc3)c2c(=O)[nH]1 [Pemetrexed]	59.2 ± 18
Nc1nc2[nH]cc(CCc3ccc(C(=O)N[C@@H](CCC(=O)O)C(=O)O)cc3)c2c(=O)[nH]1 [Pemetrexed Disodium Hydrate]	67 ± 22
CC(=O)SCC(Cc1ccccc1)C(=O)NCC(=O)OCc1ccccc1 (configuration not stated) [Racecadotril]	96.3 ± 17
Cc1cc2c(cc1S(N)(=O)=O)S(=O)(=O)CCC2 [Meticrane]	83.96 ± 0.47
CS(=O)(=O)c1cccc(C[C@H](NC(=O)c2c(Cl)cc3c(c2Cl)CCN(C(=O)c2ccc4ccoc4c2)C3)C(=O)O)c1 [Lifitegrast]	104 ± 15
Cn1ncc(Cl)c1-c1cc(C(=O)N[C@H](CN)Cc2ccc(F)c(F)c2)oc1Cl	69.8 ± 17
COc1cc2nccc(Oc3ccc(NC(=O)NC4CC4)c(Cl)c3)c2cc1C(N)=O [lenvatinib Mesylate]	144 ± 32
COc1cc2nccc(Oc3ccc(NC(=O)Nc4cc(C)on4)c(Cl)c3)c2cc1OC [Tivozanib (AV-951)]	117 ± 40
COc1cc2nccc(Oc3ccc(NC(=O)C4(C(=O)Nc5ccc(F)cc5)CC4)cc3)c2cc1OC	72.2 ± 7.6
COc1cc2nccc(Oc3ccc(NC(=O)NC4CC4)c(Cl)c3)c2cc1C(N)=O [Lenvatinib (E7080)]	104 ± 6
COc1cc2nccc(Oc3ccc(NC(=O)C4(C(=O)Nc5ccc(F)cc5)CC4)cc3)c2cc1OC [Cabozantinib malate (XL184)]	90.5 ± 47
Cc1nccn1CC1CCc2c(c3ccccc3n2C)C1=O (configuration not stated) [Ondansetron HCl]	74.7 ± 25
Cc1nccn1CC1CCc2c(c3ccccc3n2C)C1=O (configuration not stated) [Ondansetron Hydrochloride Dihydrate]	76 ± 13
CN(C)CCC=C1c2ccccc2COc2ccccc21 [Doxepin HCl]	104 ± 11
Cc1[nH]cnc1CN1CCc2c(c3ccccc3n2C)C1=O [Alosetron Hydrochloride]	112 ± 6.3
COC(=O)C1=C(C)NC(C)=C(C(=O)OC(C)C)C1c1cccc2nonc12 (configuration not stated) [Isradipine]	97.7 ± 3.5
O=NN(CCCl)C(=O)NC1CCCCC1 [Lomustine]	84.7 ± 27
CO/N=C(\C(=O)N[C@@H]1C(=O)N2C(C(=O)OCOC(=O)C(C)(C)C)=C(/C=C\c3scnc3C)CS[C@H]12)c1csc(N)n1 [Cefditoren Pivoxil]	110 ± 2.6
CC/C=C(\C(=O)N[C@@H]1C(=O)N2C(C(=O)OCOC(=O)C(C)(C)C)=C(COC(N)=O)CS[C@H]12)c1csc(N)n1 [Cefcapene Pivoxil Hydrochloride]	149.2 ± 0.042
CO/N=C(\C(=O)N[C@@H]1C(=O)N2C(C(=O)O)=C(COC(C)=O)CS[C@H]12)c1csc(N)n1 [Cefotaxime sodium]	103 ± 12

SMILES	cell number in HSV-1-infected wells [%]
CCC(=O)NS(=O)(=O)c1ccc(-c2c(-c3ccccc3)noc2C)cc1 [Parecoxib]	115 ± 8.7
CCC(=O)NS(=O)(=O)c1ccc(-c2c(-c3ccccc3)noc2C)cc1 [Parecoxib Sodium]	89.9 ± 1
CC(=O)NO [Acetohydroxamic acid]	127 ± 15
Cc1nc(-c2ccc(OCC(C)C)c(C#N)c2)sc1C(=O)O [Febuxostat]	95.2 ± 11
O=C1[C@@H]2[C@H]3CC[C@H](C3)[C@@H]2C(=O)N1C[C@@H]1CCCC[C@H]1CN1CCN(c2nsc3ccccc23)CC1 [lurasidone]	75.7 ± 27
CN1CCOC(c2ccccc2)c2ccccc2C1 (configuration not stated) [Nefopam HCl]	120 ± 8.1
CC1(C)C[C@@H]1C(=O)N/C(=C\CCCCSC[C@H](N)C(=O)O)C(=O)O [Cilastatin]	99 ± 21
CN(C)C(=O)COC(=O)Cc1ccc(OC(=O)c2ccc(NC(=N)N)cc2)cc1 [Camostat Mesilate]	124 ± 36
O=C(O)c1cccnc1 [Nicotinic Acid]	93.2 ± 4
Cc1c(C(C)C)c(=O)n(-c2ccccc2)n1C [Propyphenazone (4-Isopropylantipyrine)]	78.4 ± 2.3
Cc1c(NC(=O)c2cccnc2)c(=O)n(-c2ccccc2)n1C [Nifenazone]	145 ± 5.2
CCCC(CCC)C(N)=O [Valpromide]	91.6 ± 13
CC(=O)Oc1ccc(C(=C2CCCCC2)c2ccc(OC(C)=O)cc2)cc1 [Cyclofenil]	122 ± 7.6
CNC(=O)c1cnn(-c2nc(N)c3ncn([C@@H]4O[C@H](CO)[C@@H](O)[C@H]4O)c3n2)c1 [Regadenoson]	128 ± 16
Nc1ccc(/N=N/c2ccccc2)c(N)n1 [Phenazopyridine HCl]	121 ± 23
COC(=O)C1=C(C)NC(C)=C(C(=O)OCC(C)C)C1c1ccccc1[N+](=O)[O-] (configuration not stated) [Nisoldipine]	92.2 ± 1.4
O=C(O)CSCC(=O)NC1CCSC1=O (configuration not stated) [Erdosteine]	121 ± 9.9
CC(=O)NC1CCSC1=O (configuration not stated) [Citiolone]	144 ± 26
OC[C@H]1O[C@@H](c2ccc(Cl)c(Cc3ccc(O[C@H]4CCOC4)cc3)c2)[C@H](O)[C@@H](O)[C@@H]1O	110 ± 9
CN[C@H]1C(=O)N[C@@H]2Cc3ccc(cc3)Oc3cc4cc(c3O[C@@H]3O[C@H](C(=O)O)[C@@H](O)[C@H](O)[C@H]3NC(=O)CCCCCCCCC(C)C)Oc3ccc(cc3Cl)[C@@H](O)[C@@H]3NC(=O)[C@H](NC(=O)[C@@H]4NC(=O)[C@@H](NC2=O)c2cc(cc(O)c2Cl)Oc2cc1ccc2O)c1ccc(O)c(c1)-c1c(O[C@H]2O[C@H](CO)[C@@H](O)[C@H](O)[C@@H]2O)cc(O)cc1[C@@H](C(=O)NCCCN(C)C)NC3=O [Dalbavancin]	125 ± 2.5
CSCCNc1nc(SCCC(F)(F)F)nc2c1ncn2[C@@H]1O[C@H](COP(=O)(O)OP(=O)(O)C(Cl)(Cl)P(=O)(O)O)[C@@H](O)[C@H]1O [Cangrelor Tetrasodium]	99.5 ± 2.3
CNCCCN1c2ccccc2CCc2ccccc21 [Desipramine Hydrochloride]	163 ± 20
CN(C)CCCN1c2ccccc2CCc2ccccc21 [Imipramine HCl]	134 ± 28
CN(C)CCCN1c2ccccc2CCc2ccc(Cl)cc21 [Clomipramine HCl]	93 ± 22
